# Screens deposited in PubChem BioAssay by The Scripps Research Institute Molecular Screening Center.
# MOR-DOR inv ag: inverse agonists of MOR-DOR heterodimerization, primary screen, cell-based, luminescence. cell-based MOR-DOR heterodimer luminescence, inverse agonism. inhibition, % at 9.3 µM. 340,000 tested, 0.21% active; in the data active = inhibition above about 22%, passing the limit was not always enough
# HTR5A inv ctr: HTR5A inverse agonists in luminescence cell assay, primary screen, counter-screen for OPRM1-OPRD1 heterodimer inverse agonist project, full-deck HTS. 5-hydroxytryptamine receptor 5A (Homo sapiens), P47898. HTR5A cell line, inverse agonism. inhibition, % at 9.3 µM. 340,000 tested, 0.083% active. AID 504634, 2011; in the data active = inhibition mostly above about 23%, no sharp cut-off; inactive = mostly below about 18%
# Target sequence (P47898 whole entry, looked up): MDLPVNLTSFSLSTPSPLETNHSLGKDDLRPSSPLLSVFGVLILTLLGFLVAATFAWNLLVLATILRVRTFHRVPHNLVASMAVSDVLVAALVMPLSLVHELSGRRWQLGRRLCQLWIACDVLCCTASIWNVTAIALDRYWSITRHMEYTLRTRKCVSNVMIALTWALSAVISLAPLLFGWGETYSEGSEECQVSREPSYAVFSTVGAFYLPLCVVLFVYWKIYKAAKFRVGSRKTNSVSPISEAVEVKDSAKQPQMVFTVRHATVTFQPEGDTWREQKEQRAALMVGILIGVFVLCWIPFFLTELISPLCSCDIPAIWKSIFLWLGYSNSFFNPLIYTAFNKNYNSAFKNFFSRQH
# OPRM1-OPRD1 ag: agonists of OPRM1-OPRD1 heterodimerization, primary screen, cell-based, luminescence | Mu-type opioid receptor (Homo sapiens) + Delta-type opioid receptor (Homo sapiens), … | cells | activation, % at 9.3 µM | 340,000 tested, 0.3% active
# HTR5A ag: HTR5A agonists in luminescence cell assay, primary screen, counter-screen for OPRM1-OPRD1 heterodimer agonist project, full-deck HTS | cell-based | activation, % at 9.3 µM | 340,000 tested, 0.61% active | AID 504692, 2011; in the data active = activation mostly above about 9.5%, no sharp cut-off; inactive = mostly below about 7.6%
# MOR-DOR ag conf: agonists of MOR-DOR heterodimerization, confirmation, cell-based, luminescence. AID 504904, 2011. cells, luminescence complementation. shares compounds with OPRM1-OPRD1 ag. 830 tested, 45% active. activation, % at 9.3 µM
# HTR5A ag ctr2: HTR5A agonists in cells, counter-screen for OPRM1-OPRD1 heterodimer agonist project, cell-based, luminescence; shares compounds with OPRM1-OPRD1 ag; HTR5A agonist counterscreen; activation, % at 9.3 µM; 830 tested, 8% active; AID 504905, 2011; in the data active = activation above about 17%
# Hits are given with their value; n = inactive; x = not tested or not shown. Only some compounds are listed: those with a hit (about 1.1% of all), similar ones and a draw of the others. Cut-off read from the data, not from the text of the source, unless noted: active = activation above about 18%; inactive = the rest.
SMILES,MOR-DOR inv ag,HTR5A inv ctr,OPRM1-OPRD1 ag,HTR5A ag,MOR-DOR ag conf,HTR5A ag ctr2
COC(=O)C/C=C/N(Cc1ccccc1OC)S(=O)(=O)CCl,n,n,n,n,x,x
Cc1ccc(S(=O)(=O)N2[C@@H](c3ccc(C(C)(C)C)cc3)C(C(=O)O)=CC[C@H]2c2cccs2)cc1,n,n,26,n,24,n
C/C(=N/Nc1ccc([N+](=O)[O-])cc1)c1ccc(C)cc1C,n,n,n,n,x,x
COc1ccc(C2Nc3ccccc3C(=O)N2c2ccc(F)cc2)cc1CSc1ccccn1 (centres undefined),n,n,38,n,46,n
COc1ccc(CC(NC(=O)c2ccccc2)C(=O)NCC(=O)O)cc1 (centres undefined),n,n,n,n,x,x
CN=c1scc(-c2ccccc2F)n1/N=C/c1ccc(O)c(O)c1O,n,n,18,n,n,n
CC[C@H](C)[C@H](NC(=O)OCc1ccccc1)C(=O)OCC(=O)N1CCN(c2ccc(OC)cc2)CC1,n,n,n,n,x,x
CCn1cc(CNCc2cn(-c3ccccc3C)nc2-c2ccc(OC)c(F)c2)cn1,n,n,243,n,309,n
Cc1ccc(C)c(NC(=S)NC(NC(=O)N(C)C)C(Cl)(Cl)Cl)c1 (centres undefined),n,n,n,n,x,x
Cc1cc(C)cc(NC(=O)Cn2nnc(C(=O)NCc3ccccc3Cl)c2N)c1,n,n,25,n,n,n
N#CCC(=O)N/N=C/c1cn(Cc2ccc(Cl)c(Cl)c2)c2ccccc12,n,n,19.0,n,n,n
COc1cc2cc(CCCOC(=O)c3cccc(Br)c3)oc(=O)c2cc1OC,n,n,n,n,x,x
O=C(c1ccccn1)N(Cc1cccs1)C1(C(=O)NC2CCCCC2)CCCCC1,n,n,28,n,n,n
CC(COc1ccccc1)N1CCC(CO)(CCc2ccccc2)CC1 (centres undefined),n,n,176,n,n,n
CC(NC(=O)c1ccc(NC(=O)CC2SC(N3CCCC3)=NC2=O)cc1)c1ccccc1 (centres undefined),n,n,n,n,x,x
Cc1ccc(-n2cc(CNC(C)c3cnn(C)c3)c(-c3ccc(F)cc3)n2)cc1 (centres undefined),n,n,366,n,440,n
Cc1ccc(S(=O)(=O)N(Cc2ccccc2F)C(=O)N2CCN(C)CC2)cc1,n,n,n,n,x,x
Cc1c(Br)c([N+](=O)[O-])nn1CC(=O)NC1CCCCCC1,n,n,n,n,x,x
CCN1CCN(c2ccc([N+](=O)[O-])c(Sc3nc4ccccc4[nH]3)c2)CC1,n,n,76,n,69,n
Cc1ccc2c(c1)nc(-n1nc(C)cc1C)c1nnnn12,n,n,n,n,x,x
Cn1c(SCC(=O)c2ccc3c(c2)NC(=O)CO3)nc2ccccc21,n,n,38,n,25,n
NC(N)=N/N=C/c1ccc(OCc2ccccc2Cl)cc1,n,n,22.0,n,n,n
COc1ccc(CNC[C@@H](CCCCN(C)Cc2ccc(OC)cc2)N2C[C@H](c3ccccc3)N(CCc3ccc(Cl)c(Cl)c3)C(=O)C2=O)cc1,n,n,81,21,127,33
COc1ccc(-c2nc(CN3CCC(C(=O)NCC4CCCO4)CC3)c(C)o2)cc1OC (centres undefined),n,n,30.0,n,23.5,n
COc1ccc(C(CNc2nc(-c3cccnc3)nc3ccccc23)N(C)C)cc1 (centres undefined),n,n,159.6,n,n,n
SMILES,MOR-DOR inv ag,HTR5A inv ctr,OPRM1-OPRD1 ag,HTR5A ag,MOR-DOR ag conf,HTR5A ag ctr2
Oc1ccccc1N1CCN(C(c2ccccc2)c2ccccc2)CC1,n,n,27,n,23,n
CC(C)Oc1ccc(C2CC(=O)NC2=O)cc1 (centres undefined),n,n,n,n,x,x
O=C(NCCCN1CCOCC1)/C(=C/c1ccc(F)cc1)NC(=O)c1ccccc1,n,n,n,n,x,x
CCC(=O)N1CCc2cc(S(=O)(=O)N3CCCC3)ccc21,n,n,n,n,x,x
O=C(Nc1nc(-c2cc(F)ccc2F)cs1)C1=NN(c2ccccc2)C(=O)CC1,n,n,n,n,x,x
COCc1c(C(=O)N/N=C/c2cccc3ccccc23)nnn1-c1nonc1N,n,n,27,n,n,n
COc1ccc(NC(=O)COC(=O)c2cc(OC)c(OC)cc2NC(=O)c2ccco2)cc1OC,n,n,22.8,n,n,n
CC(OC(=O)[C@@H]1CCCN1C(=O)c1cccs1)C(=O)Nc1cccc([N+](=O)[O-])c1 (some centres undefined),n,n,n,n,x,x
O=C(Nc1ccc(C(=O)NCCCN2CCN(c3ccc(F)cc3)CC2)cc1)C1=CSCCO1,n,n,n,n,x,x
Cc1occc1C(=O)N/N=C/c1ccc(-c2ccccc2)cc1,n,n,19.9,n,60.2,n
Cc1ccc2nc(SC(C(=O)Nc3ccc(F)cc3)c3ccccc3)[nH]c2c1 (centres undefined),n,n,24,n,454,n
COc1ccc(C/C(N)=N/n2cnnc2)cc1Cl,n,n,n,n,x,x
CCN1CCN(C(=O)/C=C/c2ccc(C(C)C)cc2)CC1,n,n,n,n,x,x
O=C(NCc1n[nH]c(=S)n1-c1ccc(Cl)c(Cl)c1)c1ccc(S(=O)(=O)N2CCOCC2)cc1,n,n,n,n,x,x
CC(=O)Cc1cc(O)c2ccccc2c1OC(=O)c1ccc(Br)cc1,n,n,20,n,n,n
COc1ccc(C(CNC(=O)/C=C/c2c(Cl)nc3ccccn23)N(C)C)cc1 (centres undefined),n,n,62.9,n,66.0,n
c1cncc(CNc2nc(-c3cccnc3)nc3ccccc23)c1,n,n,n,n,x,x
CCc1ccc(OCc2n[nH]c(=S)n2C(C)CCCC(C)C)cc1 (centres undefined),n,n,19.8,n,n,18.1
Fc1ccc(/C=C\c2nccc3c2[nH]c2ccccc23)cc1,n,n,19,n,33,37
Cc1cc(C)cc(NC(=O)Cn2nnc(C(=O)NCCc3ccccc3)c2N)c1,n,n,21,n,n,n
Oc1ccc(C=NCCc2ccccc2)cc1,n,n,n,n,x,x
Cc1ccccc1Cn1c(O)c(N=NC(=S)Nc2ccccc2F)c2ccccc21,n,n,18,n,76,n
Cc1ccc(-n2cc(CNCCCn3ccnc3C)c(-c3ccc(F)cc3)n2)cc1,n,n,n,n,x,x
O=C(COC(=O)c1ccc(Br)cc1)NCc1ccccc1,n,n,n,n,x,x
Cc1ccc(NC(=O)c2nnn(CC(=O)Nc3ccc4c(c3)OCO4)c2N)cc1C,n,n,23,n,n,n
